According to PubChem BioAssay (EPA / NIEHS):
Calls of active or inactive are those of the source. How the source made its calls: active means hit-call score of the fitted dose curve at least 0.9, where 1 is the maximum; inactive means score below 0.9.

Assays:
[1] = ATG_GRE_CIS: Attagene CIS-FACTORIAL HepG2 Assay for human Glucocorticoid Response Elements (GRE) (AID 2282947); conditions: HepG2 GRE cis-reporter, Attagene multiplex mRNA; actives raise or lower the signal
Method in brief: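 Reporter transcripts read by RT-PCR with capillary electrophoresis fluorescence after a 24 h chemical exposure of HepG2 cells transiently transfected with multiple cis-element reporter units. Gain or loss fitted against DMSO.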

[2] = ATG_ISRE_CIS: Attagene CIS-FACTORIAL HepG2 Assay for human Interferon Regulatory Factor 1 (IRF1) binding to an Interferon-Stimulated Response Element (ISRE) (AID 2282948); conditions: HepG2 ISRE cis-reporter (Attagene), mRNA transcription readout; actives raise or lower the signal
Method in brief: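 Endogenous transcription factor activity read as reporter transcript abundance via RT-PCR and capillary electrophoresis. HepG2 cells transiently transfected, 24 h chemical exposure. Gain or loss fitted against DMSO baseline.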

[3] = ATG_M_32_CIS: Attagene CIS-FACTORIAL HepG2 Assay for M32 Transcription Factor (Internal Marker) (AID 2282949); conditions: HepG2 Attagene cis-factorial M32 reporter, mRNA; actives raise or lower the signal;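 further: background control marker of the multiplexed CIS panel rather than a real target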
Method in brief: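 HepG2 human liver cells transiently transfected with cis-promoter-driven multiple reporter transcription units, dosed 24 h. Reporter mRNA quantified by RT-PCR, FAM-labelled primer extension, HpaI digest and capillary electrophoresis; bidirectional fit versus DMSO baseline.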

[4] = ATG_M_06_CIS: Attagene CIS-FACTORIAL HepG2 Assay for M06 Transcription Factor (Internal Marker) (AID 2282950); conditions: HepG2 Attagene CIS-FACTORIAL M06 internal marker reporter; actives raise or lower the signal
Method in brief: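 Terse: HepG2, transient MRTU transfection (FuGene 6), 24 h dosing; total RNA, oligo(dT) RT, PCR, FAM label, HpaI cut, capillary electrophoresis; bidirectional fit vs DMSO baseline; background-control endpoint.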

[5] = target: Hypoxia-inducible factor 1-alpha (Homo sapiens) (UniProt Q16665); experiment: ATG_HIF1a_CIS: Attagene CIS-FACTORIAL HepG2 Assay for human Hypoxia Inducible Factor 1 (HIF1A) (AID 2282951); conditions: HepG2 Attagene cis-factorial HIF1a reporter transcription; actives raise or lower the signal
Method in brief: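 After 24 h chemical exposure of reporter-transfected HepG2 cells, reporter cDNA was PCR-amplified, labelled by 6-FAM primer extension (2 min 95 C, 20 s 68 C, 10 min 72 C), HpaI-cut (2 h, 37 C) and analysed by CE.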

[6] = target: Hepatocyte nuclear factor 6 (Homo sapiens) (UniProt Q9UBC0); experiment: ATG_HNF6_CIS: Attagene CIS-FACTORIAL HepG2 Assay for human Hepatocyte Nuclear Factor 6 (HNF6) (AID 2282952); conditions: HepG2 Attagene cis-factorial HNF6 reporter transcription; actives raise or lower the signal
Method in brief: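 Endogenous factor activity read in transiently transfected HepG2 via promoter-regulated reporter transcripts. RNA harvested 24 h post-dosing, reverse-transcribed, PCR-amplified, FAM-labelled, HpaI-digested and resolved by capillary electrophoresis; fitted in both directions against DMSO.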

[7] = target: Heat shock factor protein 1 (Homo sapiens) (UniProt Q00613); experiment: ATG_HSE_CIS: Attagene CIS-FACTORIAL HepG2 Assay for human Heat Shock Transcription Factor 1 (HSE) (AID 2282953); conditions: HepG2 HSE cis-reporter, Attagene RNA transcription; actives raise or lower the signal
Method in brief: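 Read-out: fluorescence of reporter-specific RT-PCR fragments separated by capillary electrophoresis. HepG2 carrying transfected cis-element reporter units; 24 h dosing; activity fitted in both directions relative to DMSO baseline.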

[8] = ATG_MRE_CIS: Attagene CIS-FACTORIAL HepG2 Assay for human Metal Responsive Element (MRE) (AID 2282954); conditions: HepG2 MRE cis-reporter transcription, Attagene multiplex; actives raise or lower the signal
Method in brief: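 Endogenous MRE-dependent transcription read as reporter mRNA in transiently transfected human HepG2 cells at 24 h. RNA reverse-transcribed, PCR-amplified, labelled and resolved by capillary electrophoresis; gain or loss relative to DMSO.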

[9] = ATG_PBREM_CIS: Attagene CIS-FACTORIAL HepG2 Assay for human Phenobarbital-responsive Enhancer Module (PBREM) (AID 2282955); conditions: HepG2 PBREM cis-reporter, Attagene multiplexed transcription; actives raise or lower the signal
Method in brief: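 Measures endogenous factor action on a phenobarbital-responsive enhancer module. HepG2 transiently carrying cis reporters, 24 h treatment, mRNA read-out by RT-PCR plus capillary electrophoresis.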

[10] = target: Paired box protein Pax-6 (Homo sapiens) (UniProt P26367); experiment: ATG_Pax6_CIS: Attagene CIS-FACTORIAL HepG2 Assay for human Paired Box 6 (PAX6) (AID 2282956); conditions: HepG2 CIS-FACTORIAL PAX6 reporter transcription, RNA readout; actives raise or lower the signal
Method in brief: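 Read-out is reporter transcript level, measured by RT-PCR with fluorescent primer extension and capillary electrophoresis after 24 h dosing of transfected HepG2 cells. Activity in either direction fitted relative to DMSO control.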

[11] = ATG_PXRE_CIS: Attagene CIS-FACTORIAL HepG2 Assay for human Pregnane X Receptor Element (PXRE) (AID 2282957); conditions: HepG2 Attagene CIS-FACTORIAL PXRE reporter, mRNA; actives raise or lower the signal
Method in brief: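 Reporter transcripts under endogenous PXR-responsive cis-regulation quantified from total RNA of transfected HepG2 cells 24 h post-dosing, via RT-PCR with fluorescent primer extension and capillary electrophoresis. Gain or loss of signal fitted against DMSO baseline.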

[12] = ATG_PPRE_CIS: Attagene CIS-FACTORIAL HepG2 Assay for human Peroxisome Proliferator-activated Response Element (PPRE) (AID 2282958); conditions: HepG2 PPRE cis-element reporter, Attagene transcription factor profiling; actives raise or lower the signal
Method in brief: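 PPRE activity in HepG2: transient cis-reporter transfection, 24 h compound incubation, reporter mRNA by RT-PCR and CE fluorescence; gain/loss fitted against DMSO.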

[13] = ATG_RORE_CIS: Attagene CIS-FACTORIAL HepG2 Assay for human RAR-related Orphan Receptor Element (RORE) (AID 2282959); conditions: HepG2 Attagene cis-factorial RORE reporter, mRNA; actives raise or lower the signal
Method in brief: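 A 24-hour exposure of transfected HepG2 hepatoma cells precedes RNA isolation and reporter RT-PCR. Labeled products are digested with HpaI and resolved by capillary electrophoresis, with gain or loss of signal scored relative to DMSO.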

[14] = ATG_Sox_CIS: Attagene CIS-FACTORIAL HepG2 Assay for human SRY-box transcription factor (SOX) (AID 2282960); conditions: HepG2 Attagene cis-factorial SOX reporter, mRNA; actives raise or lower the signal
Method in brief: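 HepG2, cis reporter units, 24 h exposure. Reporter mRNA: RT-PCR → FAM labelling → HpaI → CE fluorescence. Bidirectional fit vs DMSO.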

[15] = ATG_SREBP_CIS: Attagene CIS-FACTORIAL HepG2 Assay for human Sterol Regulatory Element Binding (SREBP) (AID 2282962); conditions: HepG2 Attagene cis-factorial SREBP reporter, mRNA; actives raise or lower the signal
Method in brief: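 Endogenous SREBP activity read as cis-element-driven reporter transcript in transiently transfected HepG2, 24 h post-dosing; quantified via RT-PCR plus capillary electrophoresis of fluorescent fragments. Gain or loss of signal fitted relative to DMSO baseline.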

[16] = target: Signal transducer and activator of transcription 3 (Homo sapiens) (UniProt P40763); experiment: ATG_STAT3_CIS: Attagene CIS-FACTORIAL HepG2 Assay for human Signal Transducer and Activator of Transcription 3 (STAT3) (AID 2282963); conditions: HepG2, Attagene cis-factorial STAT3 reporter transcription; actives raise or lower the signal
Method in brief: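 Readout is reporter transcript quantified by RT-PCR and capillary electrophoresis, with 6-FAM primer extension and HpaI digestion. Total RNA is taken 24 h after dosing transiently transfected HepG2 carrying cis-regulated reporter units. Bidirectional fit against DMSO.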

[17] = ATG_TA_CIS: Attagene CIS-FACTORIAL HepG2 Assay for human TA Basal Promoter (AID 2282964); conditions: HepG2 Attagene CIS-factorial TA basal promoter reporter; actives raise or lower the signal
Method in brief: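 Transfected HepG2, 24 h compound exposure; RNA → RT-PCR → FAM primer extension → HpaI cut → CE fluorescence. Gain/loss-of-signal fitted against DMSO negative control. Background-control readout.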

[18] = ATG_TCF_b_cat_CIS: Attagene CIS-FACTORIAL HepG2 Assay for human T-Cell-Factor with beta-catenin (TCF/b-cat) (AID 2282965); conditions: HepG2 TCF/beta-catenin cis-reporter transcription, actives raise or lower the signal
Method in brief: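 Endogenous TCF/LEF activity read as reporter transcript level via RT-PCR and capillary electrophoresis fluorescence in transfected HepG2, 24 h exposure; gain or loss of signal fitted against DMSO controls.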

[19] = target: Transcription factor Sp1 (Homo sapiens) (UniProt P08047); experiment: ATG_Sp1_CIS: Attagene CIS-FACTORIAL HepG2 Assay for human Specificity Protein 1 (Sp1) (AID 2282961); conditions: HepG2 Sp1 cis-reporter transcription, actives raise or lower the signal
Method in brief: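 Liver-derived HepG2 cells, cis-element reporter library, 24 h treatment; RNA isolated, cDNA amplified with reporter-specific primers, FAM-labeled fragments sized on capillary analyzer. DMSO baseline, bidirectional curve fit.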

[20] = target: Bile acid receptor (Homo sapiens) (UniProt Q96RI1); experiment: ATG_IR1_CIS: Attagene CIS-FACTORIAL HepG2 Assay for human Nuclear Receptor Subfamily 1 Group H Member 4 (NR1H4), IR1 submotif (AID 2282946); conditions: IR1 reporter transcription, actives raise or lower the signal
Method in brief: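 HepG2 cells transiently transfected with multiplexed cis-element reporter units read endogenous transcription factor activity. After 24 h compound exposure, reporter mRNA was quantified by RT-PCR, fluorescent labelling, HpaI digestion and capillary electrophoresis; bidirectional fitting versus DMSO baseline.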

Measured: AC50

Sequence of Transcription factor Sp1 (Homo sapiens) (P08047 whole entry, looked up, the tested form may be a part): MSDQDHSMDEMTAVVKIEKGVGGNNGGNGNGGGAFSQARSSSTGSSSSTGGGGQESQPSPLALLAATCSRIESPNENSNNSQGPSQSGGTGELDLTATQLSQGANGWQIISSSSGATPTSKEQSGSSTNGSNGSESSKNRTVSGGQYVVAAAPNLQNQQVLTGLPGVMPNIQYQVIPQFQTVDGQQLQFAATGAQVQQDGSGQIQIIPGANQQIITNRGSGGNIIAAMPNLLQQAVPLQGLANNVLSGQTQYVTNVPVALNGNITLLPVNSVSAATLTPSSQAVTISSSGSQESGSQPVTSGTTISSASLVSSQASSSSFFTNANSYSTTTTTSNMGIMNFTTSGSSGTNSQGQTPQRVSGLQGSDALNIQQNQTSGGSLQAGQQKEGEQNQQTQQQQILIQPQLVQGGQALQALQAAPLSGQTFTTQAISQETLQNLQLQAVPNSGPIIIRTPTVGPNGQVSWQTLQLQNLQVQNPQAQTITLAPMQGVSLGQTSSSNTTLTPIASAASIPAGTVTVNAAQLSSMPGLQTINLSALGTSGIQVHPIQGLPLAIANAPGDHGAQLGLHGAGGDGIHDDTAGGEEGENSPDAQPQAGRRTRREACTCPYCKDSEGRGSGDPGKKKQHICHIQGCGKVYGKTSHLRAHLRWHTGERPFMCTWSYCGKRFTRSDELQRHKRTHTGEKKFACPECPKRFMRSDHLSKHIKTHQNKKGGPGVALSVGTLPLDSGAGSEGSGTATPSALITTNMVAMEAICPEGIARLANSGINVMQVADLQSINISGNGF
Sequence of Signal transducer and activator of transcription 3 (Homo sapiens) (P40763 whole entry, looked up): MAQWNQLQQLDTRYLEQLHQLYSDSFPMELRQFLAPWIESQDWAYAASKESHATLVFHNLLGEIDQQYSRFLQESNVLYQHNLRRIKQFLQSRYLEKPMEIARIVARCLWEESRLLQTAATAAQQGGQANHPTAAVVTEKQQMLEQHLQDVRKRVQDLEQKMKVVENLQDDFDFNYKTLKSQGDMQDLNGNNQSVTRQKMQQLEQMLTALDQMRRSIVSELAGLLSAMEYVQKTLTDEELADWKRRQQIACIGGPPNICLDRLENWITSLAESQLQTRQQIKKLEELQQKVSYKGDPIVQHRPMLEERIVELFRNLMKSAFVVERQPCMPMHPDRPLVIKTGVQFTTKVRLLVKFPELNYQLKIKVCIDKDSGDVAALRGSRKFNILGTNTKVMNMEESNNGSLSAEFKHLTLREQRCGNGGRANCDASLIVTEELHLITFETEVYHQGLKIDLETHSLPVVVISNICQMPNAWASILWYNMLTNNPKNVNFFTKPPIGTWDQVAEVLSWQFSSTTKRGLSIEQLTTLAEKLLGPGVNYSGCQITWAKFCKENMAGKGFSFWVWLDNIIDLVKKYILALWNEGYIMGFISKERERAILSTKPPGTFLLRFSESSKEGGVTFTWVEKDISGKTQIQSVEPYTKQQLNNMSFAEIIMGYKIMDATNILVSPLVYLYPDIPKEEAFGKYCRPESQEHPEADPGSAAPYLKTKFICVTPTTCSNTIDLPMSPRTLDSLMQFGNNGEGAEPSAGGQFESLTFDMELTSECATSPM
Sequence of Heat shock factor protein 1 (Homo sapiens) (Q00613 whole entry, looked up, the tested form may be a part): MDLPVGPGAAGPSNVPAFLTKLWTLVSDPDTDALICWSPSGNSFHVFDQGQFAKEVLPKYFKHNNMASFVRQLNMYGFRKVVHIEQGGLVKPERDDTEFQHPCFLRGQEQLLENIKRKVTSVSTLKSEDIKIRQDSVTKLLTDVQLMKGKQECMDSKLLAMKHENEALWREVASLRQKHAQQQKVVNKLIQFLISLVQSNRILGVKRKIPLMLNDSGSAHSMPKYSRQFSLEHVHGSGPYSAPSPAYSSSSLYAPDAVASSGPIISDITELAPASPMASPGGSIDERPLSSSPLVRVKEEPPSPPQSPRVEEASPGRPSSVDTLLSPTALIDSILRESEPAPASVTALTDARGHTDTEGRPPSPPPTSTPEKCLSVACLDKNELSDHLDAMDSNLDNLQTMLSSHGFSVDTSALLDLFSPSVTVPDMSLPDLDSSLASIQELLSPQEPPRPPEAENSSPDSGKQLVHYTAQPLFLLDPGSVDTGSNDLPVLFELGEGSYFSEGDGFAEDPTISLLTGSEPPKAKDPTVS
Sequence of Hepatocyte nuclear factor 6 (Homo sapiens) (Q9UBC0 whole entry, looked up): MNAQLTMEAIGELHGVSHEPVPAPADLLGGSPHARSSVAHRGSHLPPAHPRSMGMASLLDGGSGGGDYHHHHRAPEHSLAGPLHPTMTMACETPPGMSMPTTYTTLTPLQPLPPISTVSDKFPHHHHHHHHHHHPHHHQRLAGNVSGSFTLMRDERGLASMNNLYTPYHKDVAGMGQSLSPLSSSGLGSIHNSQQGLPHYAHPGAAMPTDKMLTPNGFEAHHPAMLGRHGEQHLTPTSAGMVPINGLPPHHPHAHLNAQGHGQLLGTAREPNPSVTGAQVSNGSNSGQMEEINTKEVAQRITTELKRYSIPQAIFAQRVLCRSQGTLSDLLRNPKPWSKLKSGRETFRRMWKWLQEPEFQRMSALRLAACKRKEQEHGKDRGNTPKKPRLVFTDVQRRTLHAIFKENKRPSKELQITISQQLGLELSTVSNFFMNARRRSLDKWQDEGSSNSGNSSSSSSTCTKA
Sequence of Hypoxia-inducible factor 1-alpha (Homo sapiens) (Q16665 whole entry, looked up): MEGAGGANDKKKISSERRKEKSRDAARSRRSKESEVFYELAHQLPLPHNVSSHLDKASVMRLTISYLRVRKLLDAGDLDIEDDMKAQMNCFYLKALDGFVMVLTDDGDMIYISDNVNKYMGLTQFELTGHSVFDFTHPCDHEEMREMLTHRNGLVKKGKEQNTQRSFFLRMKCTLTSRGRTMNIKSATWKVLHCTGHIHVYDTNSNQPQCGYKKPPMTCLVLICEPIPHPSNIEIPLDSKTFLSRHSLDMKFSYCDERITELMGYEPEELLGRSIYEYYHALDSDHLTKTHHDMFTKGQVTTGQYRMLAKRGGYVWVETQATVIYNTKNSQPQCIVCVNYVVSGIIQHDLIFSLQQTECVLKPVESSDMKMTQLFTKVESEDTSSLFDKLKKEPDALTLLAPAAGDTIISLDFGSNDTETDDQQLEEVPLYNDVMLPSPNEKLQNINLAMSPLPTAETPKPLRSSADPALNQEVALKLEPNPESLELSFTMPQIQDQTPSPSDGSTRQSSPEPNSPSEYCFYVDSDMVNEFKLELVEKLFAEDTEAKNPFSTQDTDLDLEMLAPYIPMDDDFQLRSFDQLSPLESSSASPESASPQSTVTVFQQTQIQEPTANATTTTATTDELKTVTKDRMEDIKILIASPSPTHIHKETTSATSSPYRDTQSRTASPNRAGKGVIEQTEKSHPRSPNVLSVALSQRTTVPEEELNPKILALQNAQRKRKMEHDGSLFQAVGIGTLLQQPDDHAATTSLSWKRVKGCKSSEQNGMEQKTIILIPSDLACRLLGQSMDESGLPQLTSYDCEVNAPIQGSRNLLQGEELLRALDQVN
Sequence of Paired box protein Pax-6 (Homo sapiens) (P26367 whole entry, looked up): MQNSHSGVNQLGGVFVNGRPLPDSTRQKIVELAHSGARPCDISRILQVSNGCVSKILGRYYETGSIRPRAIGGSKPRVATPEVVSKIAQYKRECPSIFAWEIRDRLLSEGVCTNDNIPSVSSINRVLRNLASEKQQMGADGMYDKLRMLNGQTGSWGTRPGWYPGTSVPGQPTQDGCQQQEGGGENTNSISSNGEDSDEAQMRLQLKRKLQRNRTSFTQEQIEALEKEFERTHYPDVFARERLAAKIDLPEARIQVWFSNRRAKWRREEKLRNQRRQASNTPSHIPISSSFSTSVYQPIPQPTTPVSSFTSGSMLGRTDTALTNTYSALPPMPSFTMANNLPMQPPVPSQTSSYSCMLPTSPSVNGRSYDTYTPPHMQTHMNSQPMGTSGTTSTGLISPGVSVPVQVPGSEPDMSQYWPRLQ
Sequence of Bile acid receptor (Homo sapiens) (Q96RI1 whole entry, looked up): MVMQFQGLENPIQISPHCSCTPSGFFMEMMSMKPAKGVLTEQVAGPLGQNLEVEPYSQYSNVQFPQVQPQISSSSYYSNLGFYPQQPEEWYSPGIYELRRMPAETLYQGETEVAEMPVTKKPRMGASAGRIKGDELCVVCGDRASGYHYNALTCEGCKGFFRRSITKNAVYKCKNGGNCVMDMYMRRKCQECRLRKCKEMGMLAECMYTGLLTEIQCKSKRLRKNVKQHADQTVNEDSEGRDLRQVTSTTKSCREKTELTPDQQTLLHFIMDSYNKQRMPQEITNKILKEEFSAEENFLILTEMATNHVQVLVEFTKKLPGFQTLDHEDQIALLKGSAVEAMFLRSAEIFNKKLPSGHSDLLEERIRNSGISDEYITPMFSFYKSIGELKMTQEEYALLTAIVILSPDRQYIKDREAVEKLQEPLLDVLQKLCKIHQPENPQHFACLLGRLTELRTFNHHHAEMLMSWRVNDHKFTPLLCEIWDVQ

OCC(O)CCl (stereo not drawn)
not listed: [19] | [20]
inactive: all other assays above

ClCC(Cl)CCl
not listed: [12] | [18] | [20]
inactive: all other assays above

CC(=O)c1cc(C(C)(C)C)cc2c1CCC2(C)C
active: [1] 73.9 µM | [7] 64.4 µM | [10] 26.9 µM | [11] 5.72 µM | [12] 29.4 µM | [19] 69.3 µM | [15] 54.4 µM
not listed: [3] | [8] | [18] | [20]
inactive: all other assays above

CCCCP(CCCC)CCCC
active: [11] 23.6 µM
not listed: [1] | [3] | [9] | [12] | [17]
inactive: all other assays above

O=C(CCl)CCl
inactive: [4] | [12] | [13] | [14] | [16] | [17]
active: [1] 33.4 µM | [2] 33.4 µM | [5] 45.6 µM | [6] 33.4 µM | [7] 58.7 µM | [8] 48.9 µM | [10] 41.3 µM | [19] 33.4 µM | [15] 46 µM | [18] 23.4 µM

COP(=S)(OC)Oc1c(Cl)cc(C)cc1Cl
active: [8] 27.1 µM | [11] 4.62 µM
not listed: [3] | [13] | [18] | [20]
inactive: all other assays above

COP(=S)(OC)Oc1ccc(S(=O)(=O)N(C)C)cc1
not listed: [8] | [11] | [12] | [18] | [19] | [20]
inactive: all other assays above

CCCCCCCCC(=O)NCc1ccc(O)c(OC)c1
active: [7] 125 µM | [8] 131 µM
not listed: [5] | [11] | [17] | [20]
inactive: all other assays above
